From PubChem BioAssay
In the library only some 2.8% were active in any assay of this set; here they are far more common.
D3 ag = agonists of human D3 dopamine receptor. D3R DiscoveRx beta-arrestin cells, luminescence, 90 min. max activation, %. 0.58% of 410,000 active. AID 652048; in the data active means max activation above about 30%
Target sequence (P35462 whole entry, looked up): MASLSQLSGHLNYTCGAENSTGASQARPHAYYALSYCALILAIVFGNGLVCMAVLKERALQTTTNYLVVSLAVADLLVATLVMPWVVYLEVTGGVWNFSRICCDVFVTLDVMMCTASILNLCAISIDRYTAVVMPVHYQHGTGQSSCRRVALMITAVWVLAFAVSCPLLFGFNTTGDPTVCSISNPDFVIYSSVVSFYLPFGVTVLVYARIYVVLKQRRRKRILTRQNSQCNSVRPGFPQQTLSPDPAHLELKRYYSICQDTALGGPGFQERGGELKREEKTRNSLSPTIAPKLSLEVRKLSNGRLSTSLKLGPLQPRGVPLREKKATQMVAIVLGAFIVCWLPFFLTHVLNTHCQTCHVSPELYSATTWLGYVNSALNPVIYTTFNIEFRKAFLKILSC
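Agonist-mode cell screen: cells plated at 1500/well and incubated overnight at 37 °C, then exposed to library compounds for 90 min at 37 °C. Detection reagent was added for 30–60 min at room temperature, and luminescence was read.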
D3 antag = D3 dopamine receptor (human) antagonism | D3R cells, DiscoveRx beta-arrestin luminescence, antagonist mode; active compounds read low | max response, negative = inhibition, % | 2.5% of 360,000 active | AID 652054; in the data active means max response below about -50%; inconclusive means no clear call, values can overlap the other calls
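Cells plated overnight at 1500 cells/well, then exposed to library compounds with dopamine controls for 90 minutes at 37 degrees C. DiscoveRx reagent added for 30–60 minutes at room temperature; luminescence read, quantitative HTS format.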
Giardia kill = kills Giardia lamblia; Giardia lamblia trophozoite viability; activity change, % at 7.66 µM, hits read low; 0.15% of 340,000 active; AID 540267; in the data active means activity change below about -80%; inconclusive means between about -30% and that limit;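 further: parasites exposed to compound for two days anaerobically before the ATP read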
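Trophozoites 100 cells/well + cpd; 48 hrs, 37 deg C, anaerobic. ATPLite 1-Step added, 15-30 min RT, luminescence read (ATP-based viability).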
B2AR arrestin = agonists driving beta-arrestin recruitment to human beta2-adrenergic receptor | P07550 | beta-arrestin recruitment to beta2AR, cell-based reporter | Potency, µM (series often up to 46.1 µM), most hits filed as activators | 0.02% of 330,000 active; active means well fitted activation curve with a large enough effect; inconclusive means small, poorly fitted or top-dose-only effect; further: nearly all actives have a fitted effect of over 65% in size
A number is an active result; – = inactive; ? = inconclusive; · = no result given.

SMILES | D3 ag | D3 antag | Giardia kill | B2AR arrestin
CC1(C)[C@@H](OC(=O)CCC(=O)O)CC[C@]2(C)[C@H]3C(=O)C=C4[C@@H]5C[C@@](C)(C(=O)O)CC[C@]5(C)CC[C@@]4(C)[C@]3(C)CC[C@@H]12 | – | · | · | ·
CC(NC(=O)COC(=O)c1ccco1)C12CC3CC(CC(C3)C1)C2 (stereo unspecified) | · | · | – | ·
CN(Cc1ccccc1)C(=O)c1[nH]cnc1C(=O)NCc1ccc(CNC(=O)OC(C)(C)C)cc1 | 70 | – | – | –
O=C(NCCc1ccc(Cl)cc1)C1CCN(S(=O)(=O)c2ccc3[nH]ccc3c2)CC1 | – | · | · | ·
NC(=O)CSc1ncnc2c1oc1ccccc12 | – | – | – | –
O=C(CCc1ccccc1)NNC(=S)NC(=O)c1ccccc1 | – | – | – | –
CCCC(c1nnnn1CC1CCCO1)N1CCN(c2cc(Cl)ccc2C)CC1 (stereo unspecified) | – | – | – | –
Cc1cc(Cl)ccc1OCc1cc(=O)n2c3c(sc2n1)CCCC3 | – | · | · | ·
CCCCC(CC)CCC(CC(C)C)OS(=O)(=O)O (stereo unspecified) | – | · | · | ·
O=C(NCc1ccc2c(c1)OCO2)c1nc(S(=O)(=O)Cc2ccccc2F)ncc1Cl | – | -92 | ? | –
Cc1ccc(CCNC(=O)c2cc3sccc3n2Cc2ccc(C)cc2)cc1 | – | · | · | ·
CN(C)C(CNC(=O)Nc1cccc(Cl)c1)c1cccnc1 (stereo unspecified) | – | -52 | – | –
CC(CCc1ccccc1)NCc1ccncc1 (stereo unspecified) | 77.9 | – | – | –
Cc1ccc(NCc2nnc(SCCN3CCCCC3)n2CC2CCCO2)cc1Cl (stereo unspecified) | – | -51.3 | – | –
CN(C)C(CNC(=O)c1ccc(-c2ccccc2)cc1)c1ccccc1 (stereo unspecified) | – | – | – | –
COc1cc(-c2nnc(SCC(=O)Nc3ccc(F)c(Cl)c3)o2)cc(OC)c1OC | – | · | · | ·
Fc1ccc(Nc2cncc(-c3ccsc3)c2)cc1Cl | – | -52 | · | ·
Cc1nn(-c2ccccc2)c(C)c1/C=N/n1c(-c2ccc(Cl)cc2)n[nH]c1=S | – | – | – | –
COc1ccc2cc(CNc3ccccc3)c(=O)n(CC(=O)Nc3ccc(C)cc3C)c2c1 | – | · | · | ·
CCN(CC)CCNc1ccc(CO)c2oc3cc(Cl)ccc3c(=O)c12 | – | -55.6 | · | ·
COc1ccccc1Cc1nc2ccccc2nc1SCC(=O)Nc1c(C)cccc1C | – | · | · | ·
c1cc2c(cc1Cn1cnnn1)OCO2 | – | -57 | – | –
CCCCn1c(-c2ccccc2C)nc2cc3[nH]c(=O)c(C(C)C)nc3cc21 | – | -64 | ? | –
Cc1ccc(S(=O)(=O)/N=C2\C(=O)c3ccccc3C([O-])=C2n2cc[n+](CCC(C)C)c2)cc1 | – | -76 | – | –
CC(=O)NN1C(=O)/C(=C/c2ccc(Br)o2)SC1=S | – | – | – | –
SMILES | D3 ag | D3 antag | Giardia kill | B2AR arrestin
CC(C)(C)NC(=O)NC(=O)CN1CCN(S(=O)(=O)c2ccccc2)CC1 | – | – | – | –
CCN(C(=O)Cn1ncc2c(=O)oc3ccccc3c21)c1ccccc1F | – | · | · | ·
CCN1C(=O)[C@H]2[C@@H](c3ccc(-c4ccc(OC)cc4)c(OC)c3)N[C@@](CC(C)C)(C(=O)OC)[C@H]2C1=O | – | – | – | –
Oc1cnc2ccccc2c1CN1CCOCC1 | – | -77.5 | – | –
CN(CCCCOc1ccc(F)cc1)Cc1ccccc1 | – | -82.6 | – | –
CC(C)Oc1ccc(C(=O)CCN2CCOCC2)cc1 | – | – | – | ·
CN(C)C(CNC(=S)Nc1cccc(Cl)c1)c1ccccc1 (stereo unspecified) | – | -70 | – | –
O=C(C[C@H]1C/C=C\CC[C@H](Cc2ccc(F)cc2)C(=O)O[C@@H](c2ccccc2)CNC1=O)N[C@@H](CO)Cc1ccccc1 | – | – | – | –
COc1ccc(-c2cc(C(=O)O)c(C)o2)cc1OC | – | – | – | –
CCOC(=O)Cn1c(=O)oc2cc(S(=O)(=O)N3CCN(c4ccc(Cl)cc4)CC3)ccc21 | – | · | · | ·
FC(F)(F)c1ccccc1Cc1c(-c2ccc(Cl)cc2)nc2ccc(Br)cn12 | – | -54 | · | ·
O=C(Nc1ccc2c(c1)Cc1ccccc1-2)c1ccco1 | – | -98 | – | –
COc1cc(OC)c(NC(=O)c2nn(C)c3c2COc2ccccc2-3)cc1Cl | – | · | · | ·
CN(Cc1ccccc1)c1cc(Cl)nc(N)n1 | 38.4 | – | – | –
CCN1CCN(C(=O)c2cc3sccc3n2CC(=O)c2ccccc2)CC1 | – | -56 | – | –
CC1CN(CCOc2ccc(Cl)c(Cl)c2)CC(C)O1 (stereo unspecified) | – | ? | – | –
Cc1ccc(OCCNc2cc(N3CCN(CCO)CC3)ccc2[N+](=O)[O-])cc1C | – | -56.0 | – | –
CCCc1nc2sc3c(N4CCC(C)CC4)ncnc3c2c2c1CCCC2 | – | · | · | ·
COC(=O)c1sc2ccccc2c1NC(=O)c1ccc(S(=O)(=O)N2CCCCC2)cc1 | 38 | – | – | –
CCOC(=O)c1ccc(NC(=O)c2nc[nH]c2C(=O)NCCNC(=O)c2[nH]cnc2C(=O)Nc2ccc(C(=O)OCC)cc2)cc1 | – | – | – | –
CCCCN(C)C(=O)C1CCC(CNS(=O)(=O)c2ccc(Cl)cc2)CC1 (stereo unspecified) | – | · | · | ·
O=C(CSc1ncnc2c1oc1ccccc12)OCc1ccccc1 | 30.3 | – | – | –
CN(CCOc1ccccc1)CCOc1ccccc1 | – | -87.4 | – | –
COc1ccccc1NS(=O)(=O)c1cc([N+](=O)[O-])ccc1N/N=C/c1sc(N2CCOCC2)nc1-c1ccccc1 | – | -84.1 | – | –
CCOC(=O)c1c(NC(=O)CC)sc2c1CCN(Cc1ccccc1)C2 | – | – | – | –
SMILES | D3 ag | D3 antag | Giardia kill | B2AR arrestin
C=CCn1c(C)cc(C(=O)CSc2nc3ccccc3c(=O)[nH]2)c1C | – | -62 | – | –
COc1ccc(OC)c(NC(=O)NCCN2CCN(c3ccccc3)CC2)c1 | – | -67.0 | – | –
Cc1nc2ccccn2c(=O)c1CCN1CCC(C(=O)c2ccc(F)cc2)CC1 | – | -112.4 | – | –
CCOC(=O)c1sc(NS(=O)(=O)c2ccccc2)nc1C | – | -60.2 | – | –
COc1ccc(OC)c(-c2cc(C(=O)NCc3ccco3)no2)c1 | – | -54.1 | – | –
O=C(CCNC(=O)Cn1ccc2ccccc2c1=O)NCCN1CCN(c2cccc(Cl)c2)CC1 | – | -61 | – | –
COc1ccc(-n2nnnc2C(c2ccccc2OC(F)(F)F)N2CCN(C/C=C/c3ccccc3)CC2)cc1 (stereo unspecified) | – | -96 | · | ·
C=CCCC1CN(CCCC)S(=O)(=O)c2c(F)cccc2O1 (stereo unspecified) | 35.3 | – | – | ·
C[N+]1(C)[C@@H]2CC(OC(=O)C(O)(c3cccs3)c3cccs3)C[C@H]1[C@@H]1O[C@@H]12 (stereo partly specified) | – | · | · | ·
COc1cc(CN2CCCC(CO)(Cc3ccccc3F)C2)ccc1O (stereo unspecified) | – | ? | – | –
CC(=O)Nc1ccc(SCC(CC(C)C)N2CCN(CCc3ccccc3)CCC2=O)cc1 (stereo unspecified) | · | · | – | ·
COc1cc2c(cc1OC)C(COc1cc(C)cc(C)c1)N(C(=O)c1ccc(S(=O)(=O)N3CCCC3)cc1)CC2 (stereo unspecified) | – | · | · | ·
COc1ccc(OC)c(-n2c(SCC(=O)Nc3cc(C)on3)nnc2-c2c[nH]c3ccccc23)c1 | – | -51 | – | –
